Source: PubChem
Sampled rows, rich in hits. Any-hit rate of the full collection: about 2.5%.
Cruzain noTriton: blocks cruzain activity in detergent-free assay; AID 1476; purified cruzain, Z-FR-AMC fluorescence, no detergent; 2.3% of 200,000 active; P25779; Potency, µM, for the others: max response, negative = inhibition, usual class: inhibitors;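 note: plate controls were enzyme without inhibitor for no effect and buffer without enzyme for full effect; nearly all actives have a fitted effect of over 40% in size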
Target sequence (P25779 123-467 limits assumed): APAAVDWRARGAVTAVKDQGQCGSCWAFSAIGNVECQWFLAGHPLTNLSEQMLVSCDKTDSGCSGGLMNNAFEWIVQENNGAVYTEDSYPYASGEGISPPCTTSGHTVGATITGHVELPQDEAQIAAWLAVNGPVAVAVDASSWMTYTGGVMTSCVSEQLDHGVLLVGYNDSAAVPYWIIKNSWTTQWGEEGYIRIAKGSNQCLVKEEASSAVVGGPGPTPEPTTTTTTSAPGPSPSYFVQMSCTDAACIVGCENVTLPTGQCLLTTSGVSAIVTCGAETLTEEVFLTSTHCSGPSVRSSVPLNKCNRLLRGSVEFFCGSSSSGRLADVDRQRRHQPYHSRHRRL
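Detergent-free condition (0.00005% Triton X-100) in acetate buffer pH 5.5 with DTT. 1.5 nM enzyme and compound were pre-mixed 15 min, then 2 uM Z-FR-AMC substrate added; reaction progress from fluorescence change between first and third reads (60 s).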
Cruzain Triton: blocks cruzain activity in presence of Triton detergent; P25779; purified cruzain, Z-FR-AMC fluorescence, 0.01% Triton; Potency, µM, for the others: max response, negative = inhibition, usual class: inhibitors; 0.43% of 200,000 active;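 note: plate controls were neutral wells for no effect and buffer without enzyme for full effect; nearly all actives have a fitted effect of over 40% in size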
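Cruzain (1.5 nM) preincubated 15 min at RT with compound in 100 mM sodium acetate pH 5.5, 5 mM DTT, 0.01% Triton X-100. Reaction started with 2 uM Z-FR-AMC; AMC fluorescence (ex 360/em 450 nm) change over 60 s gave rate.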
* marks the source's active call; other numbers are inactive results; ? = inconclusive; ! = not confirmed by another sample. Calls come from the whole dose curve; as a rule, active = well fitted curve in the direction sought with a large enough effect; inconclusive = small, poorly fitted or top-dose-only effect, or another doubt; inactive = no such curve, though single readings can be large; an effect the other way counts as inactive or inconclusive. Potency is the fitted concentration of half-maximal effect.

SMILES	Cruzain noTriton	Cruzain Triton
CC(C)(C)c1ccc(CN2N=Nc3ccccc3S2(=O)=O)cc1	?	-12%
COc1ccc(OC)c(NC(=O)c2cc(-c3ccc(C)cc3O)n[nH]2)c1	-25%	-2%
COC(=O)c1sc(-c2ccccc2)cc1NC(=O)Nc1ccc(F)cc1	?	-2%
Cc1ccc(-n2ncc(C(=O)NCCc3ccccc3)c2C2CCN(C(=O)OC(C)(C)C)CC2)c(C)c1	4%	-11%
COc1ccc(Cl)cc1Nc1ccc2cc(S(=O)(=O)N3CCCCC3)ccc2n1	25µM*	-1%
CCOc1ccc(C(=O)Nc2cc(-c3ccccc3)no2)cc1	20µM*	-2%
COc1cc(/C=N/NC(N)=O)ccc1OCC(=O)Nc1ccc(C)c(C)c1	-22%	-5%
COc1cc(C2CC(=O)c3c([nH]c(C(=O)OC4CCCC4)c3C)C2)cc(OC)c1OC (stereo not given)	?	-7%
CCSc1nnc(NC(=O)c2cc3c(s2)CCCC3)s1	7.9µM*	9%
Cc1ccc(C)c(SCC(=O)Nc2cccc(S(=O)(=O)NC3=NCCCCC3)c2)c1	-2%	-5%
N#Cc1cccc(-n2c(-c3ccccc3)nnc2-c2ccccc2)c1C#N	?	-8%
CCOc1ccc(NC(=O)CSC2=Nc3ccccc3C3=NC(CC(=O)NCc4ccccc4OC)C(=O)N23)cc1 (stereo not given)	27%	3%
Fc1ccc(Nc2nc(N3CCOCC3)c3ccccc3n2)cc1	16µM*	?
COCCn1c(C)cc(O)c(C(c2ccccc2)N2CCN(c3ccccc3F)CC2)c1=O (stereo not given)	-5%	2%
Cc1ccc(C(c2nnnn2C2CCCCC2)N2CCc3ccccc32)cc1 (stereo not given)	25µM*	-1%
Cc1cccc(N2CC(C(=O)Nc3nnc(SCC(=O)Nc4nccs4)s3)CC2=O)c1 (stereo not given)	6.3µM*	-3%
C/C(=C\c1ccc(C(=O)O)cc1)c1ccc2c(c1)C(C)(C)CCC2(C)C	6.3µM*!	-8%
O=C(COC(=O)CNC(=O)c1cccc(F)c1)NCCC1=CCCCC1	13µM*	16µM*
COc1ccc(-c2nc(CSc3nnc(C)n4c3cc3sccc34)c(C)o2)cc1	40%	4%
O=C(Nc1ccc(C(=O)N2CCN(c3ccccc3)CC2)cc1)c1nsc2ccccc12	-29%	-1%
Cc1cc(C)cc(OCC(=O)NCCc2nc3ccccc3[nH]2)c1	17%	16µM*
Cc1ccc(C)n1-c1nnc(N2CCCC(C(=O)NCc3ccc(Cl)cc3)C2)s1 (stereo not given)	8%	-2%
O=C(Cc1ccc(F)cc1)NCc1ccc2c(c1)CCN2C(=O)c1ccc(F)cc1	-3%	-1%
CCOc1ccc(CCNC(=O)Cc2ccc(NC(=O)N3CCSc4ncccc43)cc2)cc1	20%	-10%
Nc1nnc(CC(=O)N/N=C/c2ccc(-c3ccccc3)o2)s1	-9%	-13%
SMILES	Cruzain noTriton	Cruzain Triton
O=C(COC(=O)CCc1nc2ccccc2s1)Nc1ncc(Cl)cc1Cl	-8%	-6%
CCOc1ccc(-c2nc(SCC(=O)NCCCOC)c(-c3ccccc3)[nH]2)cc1	1%	2%
CCOC(=O)c1c(NC(=O)c2ccccc2Br)sc2c1CCc1ccccc1-2	16µM*	-6%
O=C(Nc1ccc(/C=C/c2nc3ccccc3o2)cc1)c1c(F)cccc1F	10µM*	-1%
CCOC(=O)c1sc2cccc(F)c2c1S(=O)(=O)Nc1ccccc1F	0%	-9%
COc1cccc(NC(=O)Cn2c(=O)n(CCC(=O)NCCc3ccc(Cl)cc3)c(=O)c3ccccc32)c1	-9%	-3%
C#CCn1cc(/C=N/NC(=O)c2cc3ccccc3o2)c2ccccc21	-17%	-11%
CC(C)c1ccc(C2CC(=O)N3CN(C)CSC3=C2C#N)cc1 (stereo not given)	-4%	1%
CCC(=O)N1CCc2cc(S(=O)(=O)NC(C(=O)NCCc3ccc(OC)c(OC)c3)C(C)C)ccc21 (stereo not given)	2%	-5%
Cc1cccc(NC(=O)c2ccc3nc(CCc4ccccc4)oc3c2)c1C	2%	-2%
CC(C)c1ccc(NC(=O)Cn2c(=O)n(CCc3ccccc3)c(=O)c3ccccc32)cc1	-14%	-1%
Cc1ccc(Cn2c(=O)c3ccccc3n3c(-c4ccccc4)nnc23)cc1	6%	-4%
Cc1ccc(-n2c(C)cc(/C=c3/sc4nc5ccccc5n4c3=O)c2C)cc1	10µM*	0%
Cc1nc(NC(=O)c2ccco2)sc1-c1csc(Nc2ccc(Cl)cc2Cl)n1	13µM*	-3%
CCCCN1C(=O)/C(=C/C=C2\N(C)c3ccccc3C2(C)C)SC1=S	32µM*	-2%
